Article PMC7862700, “An all-to-all approach to the identification of sequence-specific readers for epigenetic DNA modifications on cytosine”

Legend:
Assay in all cases: DAPPL (digital affinity profiling via proximity ligation, sequencing); 10 mM Tris-HCl pH 7.5, 50 mM NaCl, 1 mM DTT, 4% glycerol, room temperature, 30 min; GST-TFs on glutathione beads, 16-mer random dsDNA library, 0.1% formaldehyde crosslink after washing; high values mean tight binding
Conditions in all cases: protein: recombinant; tags: N-terminal GST; dsDNA, one strand shown
FEV = molecular target: T1, FEV (Homo sapiens, UniProt Q99581 1-238)
T1 sequence: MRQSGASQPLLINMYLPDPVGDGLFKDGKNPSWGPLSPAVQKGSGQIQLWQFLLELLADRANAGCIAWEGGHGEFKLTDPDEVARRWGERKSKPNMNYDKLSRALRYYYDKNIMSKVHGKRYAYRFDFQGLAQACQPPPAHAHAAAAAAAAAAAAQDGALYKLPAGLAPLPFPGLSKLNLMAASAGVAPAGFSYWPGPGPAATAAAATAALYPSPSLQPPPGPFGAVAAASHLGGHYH
Method in brief: (§1)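 Binding signal is each hexamer's read frequency for a factor divided by its frequency in the tag-only sample. The factors were GST-fused human transcription factors from yeast, captured on glutathione beads, DNA-barcoded and pooled with that sample. Pools were incubated with 200 nmole of a random double-stranded 16-mer DNA library in Tris/NaCl/DTT/glycerol buffer at room temperature for 30 min, then washed, crosslinked with 0.1% formaldehyde, proximity-ligated with BsaI/T4 ligase (1 h, 37 °C), PCR-amplified and sequenced on an Illumina NextSeq500.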

ETV5 = ETV5 (Homo sapiens, UniProt P41161 1-510)
Method in brief: as §1

SPIC = molecular target: T2, SPIC (Homo sapiens, UniProt Q8N5J4 1-248)
T2 sequence: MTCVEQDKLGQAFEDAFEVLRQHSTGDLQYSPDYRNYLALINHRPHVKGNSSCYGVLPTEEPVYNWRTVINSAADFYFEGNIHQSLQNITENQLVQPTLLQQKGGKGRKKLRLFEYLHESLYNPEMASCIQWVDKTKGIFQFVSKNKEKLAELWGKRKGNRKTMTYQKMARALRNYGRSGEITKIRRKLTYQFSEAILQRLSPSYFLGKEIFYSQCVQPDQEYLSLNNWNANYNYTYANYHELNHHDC
Method in brief: as §1

ELF4 = ELF4 (Homo sapiens, UniProt Q99607 1-663)
Method in brief: as §1

ELK4 = molecular target: T3, ELK4 (Homo sapiens, UniProt P28324-2 1-405)
T3 sequence: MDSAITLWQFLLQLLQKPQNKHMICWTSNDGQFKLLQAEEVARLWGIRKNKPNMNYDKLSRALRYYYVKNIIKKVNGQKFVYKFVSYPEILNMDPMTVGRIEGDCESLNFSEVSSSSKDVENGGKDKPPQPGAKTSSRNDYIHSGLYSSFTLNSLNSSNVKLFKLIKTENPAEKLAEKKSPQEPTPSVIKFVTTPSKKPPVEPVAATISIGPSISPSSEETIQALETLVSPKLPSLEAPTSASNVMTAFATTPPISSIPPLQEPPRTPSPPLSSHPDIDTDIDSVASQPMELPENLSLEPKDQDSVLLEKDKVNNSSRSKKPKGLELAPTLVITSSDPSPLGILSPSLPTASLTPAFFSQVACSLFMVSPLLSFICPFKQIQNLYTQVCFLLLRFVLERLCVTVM
Method in brief: as §1

ETV2 = molecular target: T4, ETV2 (Homo sapiens, UniProt O00321 1-342)
T4 sequence: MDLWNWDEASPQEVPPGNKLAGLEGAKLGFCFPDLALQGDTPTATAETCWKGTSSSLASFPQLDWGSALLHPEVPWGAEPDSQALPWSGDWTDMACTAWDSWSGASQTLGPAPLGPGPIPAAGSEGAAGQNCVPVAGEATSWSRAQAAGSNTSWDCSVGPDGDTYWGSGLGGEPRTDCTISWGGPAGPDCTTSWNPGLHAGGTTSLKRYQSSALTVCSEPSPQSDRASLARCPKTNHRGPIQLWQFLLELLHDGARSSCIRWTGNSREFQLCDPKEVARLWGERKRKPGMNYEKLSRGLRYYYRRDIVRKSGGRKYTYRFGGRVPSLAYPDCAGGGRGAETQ
Method in brief: as §1

ELF3 = molecular target: T5, ELF3 (Homo sapiens, UniProt P78545 1-371)
T5 sequence: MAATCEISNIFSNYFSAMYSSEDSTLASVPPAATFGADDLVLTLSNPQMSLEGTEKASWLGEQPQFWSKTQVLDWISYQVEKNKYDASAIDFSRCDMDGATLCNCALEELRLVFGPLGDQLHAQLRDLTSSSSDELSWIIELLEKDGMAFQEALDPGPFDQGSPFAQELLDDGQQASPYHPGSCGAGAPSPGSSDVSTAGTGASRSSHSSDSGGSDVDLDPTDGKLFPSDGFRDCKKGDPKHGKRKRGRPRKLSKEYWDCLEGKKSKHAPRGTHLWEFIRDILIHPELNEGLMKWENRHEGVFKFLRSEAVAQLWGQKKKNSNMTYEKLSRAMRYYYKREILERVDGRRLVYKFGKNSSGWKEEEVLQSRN
Method in brief: as §1

CRX = CRX (Homo sapiens, UniProt O43186 1-299)
Method in brief: as §1

ETV1 = ETV1 (Homo sapiens, UniProt P50549 1-477)
Method in brief: as §1

ERF = molecular target: T6, ERF (Homo sapiens, UniProt P50548 1-548)
T6 sequence: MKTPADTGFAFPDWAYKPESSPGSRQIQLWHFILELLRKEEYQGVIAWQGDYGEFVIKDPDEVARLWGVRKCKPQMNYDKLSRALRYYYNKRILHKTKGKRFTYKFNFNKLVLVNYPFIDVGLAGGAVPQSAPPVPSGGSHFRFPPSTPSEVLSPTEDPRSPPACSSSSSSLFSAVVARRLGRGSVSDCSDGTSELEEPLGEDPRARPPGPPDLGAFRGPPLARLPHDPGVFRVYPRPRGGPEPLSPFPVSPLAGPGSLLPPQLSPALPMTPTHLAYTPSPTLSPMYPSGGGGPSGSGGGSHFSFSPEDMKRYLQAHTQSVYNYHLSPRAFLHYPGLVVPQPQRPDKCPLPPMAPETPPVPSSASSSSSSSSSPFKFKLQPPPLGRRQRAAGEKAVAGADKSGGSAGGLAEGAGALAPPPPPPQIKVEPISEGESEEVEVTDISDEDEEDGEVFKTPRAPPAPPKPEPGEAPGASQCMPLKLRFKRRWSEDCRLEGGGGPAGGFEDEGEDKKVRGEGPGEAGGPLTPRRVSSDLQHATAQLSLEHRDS
Method in brief: as §1

ETV3L = molecular target: T7, ETV3L (Homo sapiens, UniProt Q6ZN32 1-361)
T7 sequence: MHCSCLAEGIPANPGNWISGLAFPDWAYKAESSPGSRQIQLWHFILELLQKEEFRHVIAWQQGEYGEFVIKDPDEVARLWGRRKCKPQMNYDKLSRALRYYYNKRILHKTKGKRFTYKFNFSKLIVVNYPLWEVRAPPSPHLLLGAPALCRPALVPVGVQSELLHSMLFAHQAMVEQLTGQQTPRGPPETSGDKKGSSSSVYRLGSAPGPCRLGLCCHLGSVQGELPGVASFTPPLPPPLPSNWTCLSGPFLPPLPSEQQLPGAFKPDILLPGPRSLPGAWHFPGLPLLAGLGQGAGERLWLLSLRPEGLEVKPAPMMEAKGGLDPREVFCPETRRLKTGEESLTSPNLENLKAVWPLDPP
Method in brief: as §1

ETS2 = molecular target: T8, ETS2 (Homo sapiens, UniProt P15036 1-469)
T8 sequence: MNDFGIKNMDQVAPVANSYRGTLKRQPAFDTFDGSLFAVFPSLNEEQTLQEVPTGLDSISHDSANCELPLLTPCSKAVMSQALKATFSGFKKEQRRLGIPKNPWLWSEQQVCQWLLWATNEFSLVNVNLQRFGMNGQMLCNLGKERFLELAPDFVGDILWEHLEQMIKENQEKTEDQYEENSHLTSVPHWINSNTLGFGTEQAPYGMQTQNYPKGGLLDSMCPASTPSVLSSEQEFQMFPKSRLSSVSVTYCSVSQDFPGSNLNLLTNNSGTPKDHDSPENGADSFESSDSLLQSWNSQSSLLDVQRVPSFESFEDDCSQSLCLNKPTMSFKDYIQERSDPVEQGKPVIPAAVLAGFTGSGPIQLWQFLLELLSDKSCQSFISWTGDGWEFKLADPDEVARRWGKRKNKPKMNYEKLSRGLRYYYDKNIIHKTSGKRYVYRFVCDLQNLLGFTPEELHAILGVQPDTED
Method in brief: as §1

SPDEF = molecular target: T9, SPDEF (Homo sapiens, UniProt O95238 1-335)
T9 sequence: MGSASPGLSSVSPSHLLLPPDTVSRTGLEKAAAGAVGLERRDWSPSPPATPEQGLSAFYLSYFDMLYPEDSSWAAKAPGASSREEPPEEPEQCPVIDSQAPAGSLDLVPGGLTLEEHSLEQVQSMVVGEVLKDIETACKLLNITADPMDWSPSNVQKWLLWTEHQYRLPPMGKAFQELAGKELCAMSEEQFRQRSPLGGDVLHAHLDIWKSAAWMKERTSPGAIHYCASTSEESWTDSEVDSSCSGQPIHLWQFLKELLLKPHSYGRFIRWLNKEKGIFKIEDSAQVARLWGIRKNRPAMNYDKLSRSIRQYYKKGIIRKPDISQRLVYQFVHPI
Method in brief: as §1

ETV7 = molecular target: T10, ETV7 (Homo sapiens, UniProt Q9Y603 1-341)
T10 sequence: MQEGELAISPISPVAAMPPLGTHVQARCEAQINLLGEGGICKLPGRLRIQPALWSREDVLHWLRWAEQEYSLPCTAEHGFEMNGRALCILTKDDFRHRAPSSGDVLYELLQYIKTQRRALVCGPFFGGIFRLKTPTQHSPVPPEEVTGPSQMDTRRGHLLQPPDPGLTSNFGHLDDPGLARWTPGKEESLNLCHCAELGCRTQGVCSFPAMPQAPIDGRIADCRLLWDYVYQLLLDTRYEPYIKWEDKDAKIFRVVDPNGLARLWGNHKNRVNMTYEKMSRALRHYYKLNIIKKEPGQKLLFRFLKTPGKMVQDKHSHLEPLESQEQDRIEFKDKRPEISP
Method in brief: as §1

ELF5 = molecular target: T11, ELF5 (Homo sapiens, UniProt Q9UKW6-2 1-255)
T11 sequence: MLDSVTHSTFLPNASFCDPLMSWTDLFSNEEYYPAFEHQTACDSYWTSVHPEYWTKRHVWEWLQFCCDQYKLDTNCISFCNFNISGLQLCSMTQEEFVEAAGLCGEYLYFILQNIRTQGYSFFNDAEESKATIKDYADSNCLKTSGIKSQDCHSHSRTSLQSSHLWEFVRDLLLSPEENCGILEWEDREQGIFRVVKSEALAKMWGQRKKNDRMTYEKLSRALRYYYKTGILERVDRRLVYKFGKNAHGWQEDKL
Method in brief: as §1

ETV3 = molecular target: T12, ETV3 (Homo sapiens, UniProt P41162-2 1-143)
T12 sequence: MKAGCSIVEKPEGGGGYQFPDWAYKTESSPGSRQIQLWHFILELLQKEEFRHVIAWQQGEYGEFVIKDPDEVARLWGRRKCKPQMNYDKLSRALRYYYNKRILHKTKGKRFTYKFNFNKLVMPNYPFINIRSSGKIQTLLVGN
Method in brief: as §1

ETV6 = ETV6 (Homo sapiens, UniProt P41212 1-452)
Method in brief: as §1

Chain of ETV5 (P41161 whole entry): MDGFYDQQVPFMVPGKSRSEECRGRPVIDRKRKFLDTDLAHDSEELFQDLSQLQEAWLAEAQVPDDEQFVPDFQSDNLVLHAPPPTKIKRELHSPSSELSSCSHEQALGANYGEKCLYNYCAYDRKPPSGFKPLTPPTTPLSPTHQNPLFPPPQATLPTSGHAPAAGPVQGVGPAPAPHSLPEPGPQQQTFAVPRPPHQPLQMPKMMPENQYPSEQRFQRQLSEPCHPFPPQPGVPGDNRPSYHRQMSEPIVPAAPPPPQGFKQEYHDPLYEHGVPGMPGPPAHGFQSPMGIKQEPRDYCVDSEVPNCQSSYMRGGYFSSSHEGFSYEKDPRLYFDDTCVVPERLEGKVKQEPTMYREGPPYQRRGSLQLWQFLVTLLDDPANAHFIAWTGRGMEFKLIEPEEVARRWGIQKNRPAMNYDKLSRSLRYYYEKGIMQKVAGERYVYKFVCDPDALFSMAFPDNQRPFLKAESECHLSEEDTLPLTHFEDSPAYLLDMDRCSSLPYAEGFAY
Chain of ETV6 (P41212 whole entry): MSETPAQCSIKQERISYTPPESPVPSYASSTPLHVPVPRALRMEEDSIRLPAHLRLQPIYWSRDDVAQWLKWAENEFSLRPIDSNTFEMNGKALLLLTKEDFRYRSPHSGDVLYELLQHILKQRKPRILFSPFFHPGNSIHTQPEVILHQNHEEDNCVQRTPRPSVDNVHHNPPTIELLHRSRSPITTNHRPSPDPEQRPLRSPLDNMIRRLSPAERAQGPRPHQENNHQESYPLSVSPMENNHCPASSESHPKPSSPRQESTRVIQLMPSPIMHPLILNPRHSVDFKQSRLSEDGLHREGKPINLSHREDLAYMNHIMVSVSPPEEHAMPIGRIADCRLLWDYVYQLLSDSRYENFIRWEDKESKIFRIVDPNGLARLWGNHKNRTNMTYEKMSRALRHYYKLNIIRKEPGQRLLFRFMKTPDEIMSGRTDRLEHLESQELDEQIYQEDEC
Chain of ETV1 (P50549 whole entry): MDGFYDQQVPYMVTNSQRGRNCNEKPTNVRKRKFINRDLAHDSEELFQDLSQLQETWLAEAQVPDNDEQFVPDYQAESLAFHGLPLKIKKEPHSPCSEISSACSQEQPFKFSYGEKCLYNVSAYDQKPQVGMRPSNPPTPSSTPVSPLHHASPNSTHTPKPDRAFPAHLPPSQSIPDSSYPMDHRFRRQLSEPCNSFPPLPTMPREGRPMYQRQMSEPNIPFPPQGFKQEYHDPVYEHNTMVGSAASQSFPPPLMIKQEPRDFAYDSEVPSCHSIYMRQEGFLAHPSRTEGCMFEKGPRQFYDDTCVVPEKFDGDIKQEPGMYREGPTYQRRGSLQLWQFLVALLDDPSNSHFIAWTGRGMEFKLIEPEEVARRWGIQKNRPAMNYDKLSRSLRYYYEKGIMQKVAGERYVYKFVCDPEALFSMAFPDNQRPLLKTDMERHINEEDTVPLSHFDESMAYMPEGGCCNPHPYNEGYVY
Chain of CRX (O43186 whole entry): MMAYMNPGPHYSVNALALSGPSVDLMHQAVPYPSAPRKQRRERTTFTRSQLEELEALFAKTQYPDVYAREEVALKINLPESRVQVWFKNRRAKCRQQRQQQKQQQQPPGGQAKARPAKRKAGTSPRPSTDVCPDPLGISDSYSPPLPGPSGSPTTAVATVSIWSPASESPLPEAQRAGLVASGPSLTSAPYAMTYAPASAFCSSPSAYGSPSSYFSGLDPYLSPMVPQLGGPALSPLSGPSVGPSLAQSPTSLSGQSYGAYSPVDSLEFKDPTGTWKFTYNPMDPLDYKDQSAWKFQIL
Chain of ELF4 (Q99607 whole entry): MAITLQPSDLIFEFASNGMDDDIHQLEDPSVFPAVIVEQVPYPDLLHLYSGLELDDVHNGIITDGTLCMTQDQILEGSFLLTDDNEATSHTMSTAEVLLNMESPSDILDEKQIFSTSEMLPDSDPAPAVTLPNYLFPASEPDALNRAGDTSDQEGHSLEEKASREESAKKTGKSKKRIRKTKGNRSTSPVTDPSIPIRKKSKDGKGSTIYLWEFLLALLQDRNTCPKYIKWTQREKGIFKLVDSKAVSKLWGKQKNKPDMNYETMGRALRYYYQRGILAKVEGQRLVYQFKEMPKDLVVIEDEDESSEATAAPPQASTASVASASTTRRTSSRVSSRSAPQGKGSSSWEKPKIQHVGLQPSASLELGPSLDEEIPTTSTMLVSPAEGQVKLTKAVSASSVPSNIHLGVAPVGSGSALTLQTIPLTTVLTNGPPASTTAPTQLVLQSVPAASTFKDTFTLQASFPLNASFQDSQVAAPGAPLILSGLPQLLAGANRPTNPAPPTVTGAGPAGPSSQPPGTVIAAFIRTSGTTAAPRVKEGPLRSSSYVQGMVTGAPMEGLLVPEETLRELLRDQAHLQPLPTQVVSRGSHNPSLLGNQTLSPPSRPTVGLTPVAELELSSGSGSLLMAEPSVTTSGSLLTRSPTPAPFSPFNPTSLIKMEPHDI

For AAACGG, the binding signal (FEV) was 1.42 fold enrichment (6-mer frequency, TF over GST control), the binding signal (ETV5) was 1.27 fold enrichment (6-mer frequency, TF over GST control) and the binding signal (SPIC) was 1.19 fold enrichment (6-mer frequency, TF over GST control). For the same sequence, the binding signal (ELF4) was 1.23 fold enrichment (6-mer frequency, TF over GST control), the binding signal (ELK4) was 1.19 fold enrichment (6-mer frequency, TF over GST control) and the binding signal (ETV2) was 1.22 fold enrichment (6-mer frequency, TF over GST control). For the same sequence, the binding signal (ELF3) was 1.28 fold enrichment (6-mer frequency, TF over GST control), the binding signal (CRX) was 1.01 fold enrichment (6-mer frequency, TF over GST control) and the binding signal (ETV1) was 1.27 fold enrichment (6-mer frequency, TF over GST control). The binding signal (ERF) was 1.17 fold enrichment (6-mer frequency, TF over GST control), the binding signal (ETV3L) was 1.23 fold enrichment (6-mer frequency, TF over GST control) and the binding signal (ETS2) was 1.26 fold enrichment (6-mer frequency, TF over GST control). The binding signal (SPDEF) was 1.25 fold enrichment (6-mer frequency, TF over GST control), the binding signal (ETV7) was 1.16 fold enrichment (6-mer frequency, TF over GST control) and the binding signal (ELF5) was 1.25 fold enrichment (6-mer frequency, TF over GST control). The binding signal (ETV3) was 1.26 fold enrichment (6-mer frequency, TF over GST control) and the binding signal (ETV6) was 1.28 fold enrichment (6-mer frequency, TF over GST control).
